This is part of a sample that, as a whole, favours compounds with a hit. Of some 83,000 tested, about 20% had one in any assay.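 Plates (96-well) were seeded with cells, treated with compound at one concentration, and incubated for 48 hours before percent growth was determined.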 Unmarked numbers belong to inactive results. Calls of active or inactive are those of the source. The calls were made as follows: active = growth percent below 10; inactive = the rest.
Tests used:
Experiment in all cases: NCI-60 one-dose screen, 48 h (100 = growth as untreated, 0 = no growth, -100 = all killed)
Settings in all cases: 10 µM unless noted
SK-MEL-2 melanoma = system: SK-MEL-2 melanoma
EKVX NSCLC = system: EKVX NSCLC
SN12C renal = system: SN12C renal
UO-31 renal = system: UO-31 renal
TK-10 renal = system: TK-10 renal
ACHN renal = system: ACHN renal
CAKI-1 renal = system: CAKI-1 renal
A498 renal = system: A498 renal
CCRF-CEM leukemia = system: CCRF-CEM leukemia
MOLT-4 leukemia = system: MOLT-4 leukemia
SR leukemia = system: SR leukemia
RPMI-8226 leukemia = system: RPMI-8226 leukemia
OVCAR-8 ovarian = system: OVCAR-8 ovarian
OVCAR-5 ovarian = system: OVCAR-5 ovarian
OVCAR-4 ovarian = system: OVCAR-4 ovarian
SK-OV-3 ovarian = system: SK-OV-3 ovarian
IGROV1 ovarian = system: IGROV1 ovarian
OVCAR-3 ovarian = system: OVCAR-3 ovarian
HS 578T breast = system: HS 578T breast
NCI/ADR-RES ovarian = system: NCI/ADR-RES ovarian

Row | Structure (SMILES) | growth (SK-MEL-2 melanoma) | growth (EKVX NSCLC) | growth (SN12C renal) | growth (UO-31 renal) | growth (TK-10 renal) | growth (ACHN renal) | growth (CAKI-1 renal) | growth (A498 renal) | growth (CCRF-CEM leukemia) | growth (MOLT-4 leukemia) | growth (SR leukemia) | growth (RPMI-8226 leukemia) | growth (OVCAR-8 ovarian) | growth (OVCAR-5 ovarian) | growth (OVCAR-4 ovarian) | growth (SK-OV-3 ovarian) | growth (IGROV1 ovarian) | growth (OVCAR-3 ovarian) | growth (HS 578T breast) | growth (NCI/ADR-RES ovarian)
1 | CCOC(=O)c1c(CN2CCN(C)CC2)nc2ccc(Cl)cc2c1-c1ccccc1 | 80% | 66.4% | 92.8% | 47.3% | 82.6% | 91.7% | 52.8% | 90.7% | 37.7% | 32.5% | -2.55% (active) | 25.5% | 84% | 69% | 79.4% | 90.7% | 50.1% | 76.8% | 61% | 68.7%
2 | Oc1cccc2ccc(N/N=C/c3cc(CN4CCOCC4)c(O)c4ncccc34)nc12 | 25% | 23.4% | 20.2% | -4.14% (active) | 23% | -29.3% (active) | 11.5% | 21.3% | 16.6% | 9.34% (active) | 2.95% (active) | 16.2% | 13% | 28.3% | 14.2% | -14.9% (active) | 18.7% | 23.2% | 36.3% | 2.84% (active)
3 | O=C(CCN1C(=O)/C(=C/c2ccc(Cl)cc2)SC1=S)NCCCN1CCOCC1 | 106% | 90.9% | 98.5% | 84.9% | 110% | 91.4% | 94.4% | 106% | 103% | 102% | 102% | 103% | 92.4% | 103% | 102% | 88.2% | 110% | 105% | 90.9% | 98.9%
4 | FC(F)(F)c1ccc(-c2cn3nc(-c4c[nH]c5ccc(Br)cc45)sc3n2)cc1 | 97.8% | 68.9% | 93.9% | 68.8% | 112% | 88.6% | 61.4% | 113% | 95% | 87.6% | 85.9% | 107% | 105% | 95.5% | 102% | 92.7% | 73.2% | 107% | 89.1% | 96%
5 | COCCNc1ccc2c3c(cccc13)C(=O)N(CCN(C)C)C2=O | -12.6% (active) | 22.5% | 24.7% | 10.6% | 20.5% | 11.9% | -21.4% (active) | 26.5% | 8.36% (active) | -6.43% (active) | -40.1% (active) | -0.282% (active) | 22.3% | 30.5% | 31.6% | 22.9% | 18.1% | 17.9% | 50.8% | 31.4%
6 | O=C1CSC(=S)N1CCc1ccc(O)cc1 | 103% | 97.8% | 81.6% | 60.3% | 68.7% | 91.4% | 81.4% | 97% | 51.1% | 93.4% | 26.4% | 37.9% | 92.6% | 101% | 89.5% | 99.2% | 101% | 78.3% | 84.3% | 94.7%
7 | COc1cccc(/C=C2\SC(=Nc3ccc(NC(C)=O)cc3)NC2=O)c1OC | 110% | 103% | 94.6% | 60.8% | 97.7% | 82.5% | 67.9% | 58.7% | 97.1% | 99.2% | 94.8% | 96.7% | 93% | 91.7% | 100% | 91.3% | 103% | 111% | 70.5% | 102%
8 | Cn1cc(-c2nonc2-c2cn(C)c3ccc(F)cc23)c2cc(F)ccc21 | 30.5% | 67.9% | 61.6% | 68.6% | 85.9% | 70.3% | 42% | 54.2% | 33.6% | 29.1% | 31.8% | 81.4% | 81.7% | 92% | 79% | 45.1% | 52.5% | 23.4% | 52.2% | 30.9%
9 | Cn1cc(C(=O)c2nc(-c3c[nH]c4ccccc34)no2)c2ccccc21 | 65.3% | 50.5% | 91.3% | 61.6% | 68.2% | 86.4% | 56.9% | 95.9% | 86.7% | 72.5% | 44.1% | 78.9% | 91.1% | 66% | 57.3% | 69.8% | 25.7% | 12.8% | 56.2% | 64.2%
10 | Cc1ccc(/C=C2\SC(=S)N(CC(=O)NCCCN3CCOCC3)C2=O)cc1 | 107% | 93.7% | 92.1% | 83.9% | 117% | 90.5% | 89.4% | 96.1% | 104% | 101% | 97.2% | 95.9% | 96.4% | 101% | 91.3% | 82.7% | 107% | 102% | 87.4% | 96.5%
11 | COc1ccc(C2CC(c3ccc(Cl)cc3)=NN2/C=C2\SC(=S)N(NC(=O)Cc3ccccc3Nc3c(Cl)cccc3Cl)C2=O)cc1 (stereo not given) | 80.5% | 62.2% | 48.5% | -30.2% (active) | 52.9% | -34.3% (active) | 62.8% | 72% | 38.3% | 13.5% | 16.8% | 71.9% | 23.3% | 86.3% | 74.7% | 77.9% | 38.9% | 84.4% | 75.6% | 82%
12 | CN1CCN(c2ccc3nc(-c4ccc(OCCCCN5CCN(CCCCN6C(=O)c7cccc8cccc(c78)C6=O)CC5)cc4)[nH]c3c2)CC1 | 79.2% | 78.9% | 73.8% | 16.7% | 88.4% | 89% | 33.1% | 119% | 26.2% | 52% | -68.4% (active) | 26.3% | 22.6% | 116% | 80.5% | 89.3% | 58.5% | 76.1% | 35.2% | 69.6%
13 | CCOC(=O)c1csc(NC(=O)COc2cccc(/C=C3\CSc4ccccc4C3=O)c2)n1 | -49.8% (active) | -36.2% (active) | 74.8% | -35.1% (active) | 68.6% | 45.5% | 2.32% (active) | 115% | -61.3% (active) | -50.9% (active) | -86.4% (active) | -71.2% (active) | 20.3% | 56.4% | 83.6% | 35% | 1.28% (active) | -25.7% (active) | -11% (active) | 44.1%
14 | COc1ccc(NC2=C(Sc3nc(C)cc(C)n3)C(=O)N(Cc3ccccc3)C2=O)cc1Cl | 96.5% [30 µM] | 84.5% [30 µM] | 91.8% [30 µM] | 84.2% [30 µM] | 111% [30 µM] | 103% [30 µM] | 95.7% [30 µM] | 80.4% [30 µM] | 54.6% [30 µM] | 45% [30 µM] | 63.4% [30 µM] | 39.3% [30 µM] | 29.3% [30 µM] | 124% [30 µM] | 78.6% [30 µM] | 117% [30 µM] | 113% [30 µM] | 92% [30 µM] | -21.7% [30 µM] (active) | 63.5% [30 µM]
15 | O=C(CN(C(=O)Cn1c(=O)n2nnnc2c2ccccc21)c1ccccc1C(F)(F)F)Nc1ccc(C(F)(F)F)cc1 | 105% | 101% | 100% | 81.1% | 111% | 102% | 99.2% | 116% | 107% | 104% | 111% | 103% | 100% | 106% | 97.1% | 103% | 88.1% | 110% | 103% | 106%
